Compound activity deposited in PubChem by National Center for Advancing Translational Sciences (NCATS).
KCNH2 3.1 block = qHTS for Inhibitors of KCHN2 3.1: Mutant qHTS; Potassium voltage-gated channel subfamily H member 2, brain isoform KCNH2 3.1 (human); U2OS KCNH2 3.1, thallium flux FluxOr; stronger effect = lower value; activity change, % (tested at about 1.8 µM); actives 0.95% (n = 340,000); AID 720553, 2013;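 active means maximum activity change below -70%; inconclusive means maximum activity change from -70% to -50%; inactive means maximum activity change above -50%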;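 further: thallium influx rate constant from kinetic fluorescence after stimulation buffer; on the % scale 0 is the no-effect control and ±100 the full control effect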
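Steps: virus added to U2OS suspension (4 h, RT, dark); medium with 10% FBS added, cells plated, 37 C overnight; FluxOr/Red40 loading buffer 45 min RT; stimulation buffer, 2 min kinetic read; rate constant normalized.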
KCNH2 WT inh = qHTS for Inhibitors of KCHN2 3.1: Wildtype qHTS; Voltage-gated inwardly rectifying potassium channel KCNH2 (Homo sapiens), Q12809; U2OS, BacMam KCNH2, thallium flux FluxOr; stronger effect = lower value; activity change, % at 1.84 µM; actives 0.37% (n = 340,000); AID 720551, 2013;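 active means maximum activity change below -70%; inconclusive means maximum activity change between -70% and -50%; inactive means maximum activity change above -50%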; further: on the % scale 0 is the no-effect control and ±100 the full control effect
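U2OS cells were transduced with wild-type KCNH2 virus (2.03 x 10^8 / mL) for 4 h at room temperature, then cultured overnight at 37 C. Thallium flux was read with FluxOr dye. Rate constants were normalized to DMSO controls.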
TRPML1 agonist = qHTS for Agonists of the Human Mucolipin Transient Receptor Potential 1 (TRPML1) | activation, % (concentration not given with the values) | actives 0.12% (n = 410,000) | Mucolipin-1 (Homo sapiens), Q9GZU1 | TRPML1-expressing cells, Ca2+ dye fluorescence, FDSS; in the data active means activation above about 50%; inconclusive means mostly about 30% to 49%; further: 0% is about no effect
Target sequence (Q9GZU1 whole entry, looked up): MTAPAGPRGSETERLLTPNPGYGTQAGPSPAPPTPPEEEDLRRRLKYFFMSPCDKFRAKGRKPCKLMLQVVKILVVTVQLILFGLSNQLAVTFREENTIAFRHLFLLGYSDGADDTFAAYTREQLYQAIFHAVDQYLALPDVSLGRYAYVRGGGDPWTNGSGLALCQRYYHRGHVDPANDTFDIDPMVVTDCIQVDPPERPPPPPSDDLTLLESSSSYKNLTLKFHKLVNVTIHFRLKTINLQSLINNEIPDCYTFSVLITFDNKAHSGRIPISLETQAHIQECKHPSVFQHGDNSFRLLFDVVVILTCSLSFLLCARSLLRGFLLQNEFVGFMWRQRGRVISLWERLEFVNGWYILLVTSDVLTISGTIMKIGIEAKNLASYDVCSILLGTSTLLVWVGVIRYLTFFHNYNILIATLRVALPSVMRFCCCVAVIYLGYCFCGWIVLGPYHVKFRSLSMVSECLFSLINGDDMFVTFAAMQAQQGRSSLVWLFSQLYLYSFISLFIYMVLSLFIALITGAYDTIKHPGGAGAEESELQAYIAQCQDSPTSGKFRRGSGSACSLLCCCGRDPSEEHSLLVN
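Tetracycline-induced TRPML1-DL cells are seeded and incubated overnight before loading with a no-wash Ca2+ dye and quencher. Agonist activity is taken from the 110 s fluorescence read following compound pin-transfer on an FDSS, before EC80 54-4 challenge.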
TRPML1 blocker = qHTS for Inhibitors of the Human Mucolipin Transient Receptor Potential 1 (TRPML1); Mucolipin-1 (Homo sapiens), Q9GZU1; TRPML1-inducible cells, Ca2+ dye fluorescence, FDSS; stronger effect = lower value; inhibition of EC80 agonist-evoked calcium signal; activity change, negative = inhibition, % (no concentration beside the values); actives 0.02% (n = 390,000); AID 624415, 2012; in the data active means activity change below about -50%; inconclusive means between about -30% and that limit;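 further: stimulus is agonist 54-4 at its EC80 concentration; on the % scale 0 is the no-effect control and ±100 the full control effect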
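TRPML1-DL cells, Tet-induced overnight (~16 h, 37 °C) at 1,500 cells/well, were loaded with Ca8 no-wash dye plus quencher for 45-90 min at room temperature. Compounds were pinned during FDSS kinetic reading; agonist 54-4 at EC80 (4 uM final) then added.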
TRHR enhancer-1 = qHTS for Small Molecule Agonists and Allosteric Enhancers of Human TRH Receptor: Primary Screen for Enhancers; Thyrotropin-releasing hormone receptor (Homo sapiens), P34981; TRHR cells, fluo-8 calcium fluorescence, EC20 TRH enhancement; enhancement, % at 2 µM; actives 0.66% (n = 360,000); AID 493056, 2011; in the data active means enhancement above about 30%; further: 0% is about no effect
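TRHR-expressing cells loaded with fluo-8 calcium dye were read kinetically (ex 480/em 530) during compound addition, then stimulated with an EC20 of TRH (10 nM final). Enhancement of the Gq-mediated intracellular calcium response was scored.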
TRHR agonist-1 = qHTS for Small Molecule Agonists and Allosteric Enhancers of Human TRH Receptor: Primary Screen for Agonists; Thyrotropin-releasing hormone receptor (Homo sapiens), P34981; TRHR cells, calcium flux fluo-8, FDSS agonist mode; activation, % at 2 µM; actives 0.18% (n = 360,000); in the data active means activation above about 30%; further: 0% is about no effect
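TRHR-expressing cells, plated overnight in medium with 10% serum, were loaded with fluo-8 calcium dye at room temperature. After a 10 s baseline, library compound was pin-added and calcium release was recorded kinetically (ex 480/em 530) as agonist response.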
TRHR enhancer-2 = qHTS for Small Molecule Agonists and Allosteric Enhancers of Human TRH Receptor: Confirmation Screen for Enhancers; activity change, negative = inhibition, % at 46.1 µM; shares compounds with TRHR enhancer-1; 970 tested, under 10 active; TRH receptor cell assay, enhancer confirmation qHTS; AID 493076, 2011;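 further: compound effect scored on response to added TRH at EC20 of 10 nM; 0% is about no effect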
TRHR agonist-2 = qHTS for Small Molecule Agonists and Allosteric Enhancers of Human TRH Receptor: Confirmation Screen for Agonists; TRHR-expressing cells, agonist activation read-out; AID 493078, 2011; Potency, µM (highest dose often 46.1 µM), for the others: at the top dose activation, usual class: activators; actives 8% (n = 970); shares compounds with TRHR enhancer-1; further: potency means the concentration at half of the fitted maximal effect; 0% is about no effect; nearly all actives have a fitted effect of over 75% in size
* marks the source's active call; other numbers are inactive results; ? = inconclusive; nt = not tested or not shown. Most compounds without a hit are left out; they make up all but 1.7% or so of the library. Unless noted, the call rests on the fitted dose curve; in most records, active means well fitted curve in the direction sought with a large enough effect; inconclusive means small, poorly fitted or top-dose-only effect, or another doubt; inactive means no such curve, though single readings can be large; an effect the other way counts as inactive or inconclusive.

SMILES	KCNH2 3.1 block	KCNH2 WT inh	TRPML1 agonist	TRPML1 blocker	TRHR enhancer-1	TRHR agonist-1	TRHR enhancer-2	TRHR agonist-2
CC1=NN(c2ccc(C(=O)O)cc2)C(=O)CC1	-5.9	16.8	-0.4	1.7	43.5*	0.4	4.7	4.9%
O=C(N/N=C\c1ccc(CNS(=O)(=O)c2ccccc2)o1)C(=O)Nc1ccc(F)cc1	-25.4	7.3	1.2	10.9	-3.5	1.0	nt	nt
C[n+]1ccc(C(c2c[nH]c3ccccc23)c2cc[n+](C)c3ccccc23)c2ccccc21	nt	nt	1.1	nt	nt	nt	nt	nt
COc1ccc(Cl)cc1S(=O)(=O)N1CCN(S(=O)(=O)c2ccc3c(c2)OCCO3)CC1	nt	nt	nt	nt	4.7	-0.3	nt	nt
COC(=O)c1cc(S(=O)(=O)N2CCN(c3cccc(C)c3C)CC2)c[nH]1	-13.8	-6.0	1.6	45.6	48.2*	0.2	-7.4	-0.6%
CC(C)CC1=NN2C(=N)/C(=C\c3coc4ccccc4c3=O)C(=O)N=C2S1	-8.4	-2.7	68.7*	-18.8	13.6	25.5	-0.4	2.59µM*
O=C1CC(c2ccccc2)Sc2nc3ccccc3n21 (centres undefined)	-2.5	6.4	1.8	-14.4	42.3*	-1.1	-10.5	0.9%
CCOc1cccc(NC(=O)C2CC(=O)NC(=Nc3ccccc3)S2)c1 (centres undefined)	-15.4	4.9	0.0	24.9	84.3*	-0.3	-0.5	1.7%
COc1cccc(O)c1CN1CCC(C(=O)Nc2ccc(Oc3cccnc3)cc2)CC1	-23.3	-3.3	2.7	-10.9	-3.2	2.2	nt	nt
Cc1ccccc1N1C(=O)c2cccc3c(N(C)CCO)ccc(c23)C1=O	6.8	-2.2	-0.2	5.4	0.2	41.0*	1.0	18.4µM*
COC(=O)[C@]12CCCCC=C1N(Cc1ccco1)C(=O)[C@H](CC(=O)NCCC(C)C)C2	nt	nt	-0.8	nt	nt	nt	nt	nt
Cc1ccc(OCc2cc(C(=O)N(C)Cc3cnn(-c4ccccc4C)c3)no2)cn1	-5.2	-9.5	0.8	13.0	43.3*	-0.5	-6.1	-0.4%
Nc1[nH]c2cc([N+](=O)[O-])ccc2c1-c1ccccn1	-2.2	5.2	11.5	6.2	-7.8	30.5*	1.8	?
O=C(Nc1ccc2c(c1)CCCN2C(=O)c1cccs1)c1ccccc1Cl	nt	nt	1.8	-11.7	-6.5	-0.3	nt	nt
O=P1(c2ccccc2)C=Cn2c1cc1c2CCCC1 (centres undefined)	-4.3	20.4	0.6	3.0	60.1*	0.1	11.7	-0.6%
O=C(O)c1ccc(CSc2nnc(-c3ccccc3Cl)n2-c2ccccc2)cc1	13.9	7.1	-0.4	-5.8	50.7*	0.5	-9.6	-0.3%
O=C(Nc1nc2ccccc2[nH]1)c1cc(F)cc(F)c1	2.6	6.8	0.5	12.7	9.7	-0.4	nt	nt
CCCOc1ccc(CC(=O)NCCc2ccccc2)cc1OC	4.3	-0.5	1.5	7.4	-2.9	-2.9	nt	nt
CCC1CCCCN1C(=O)CSc1nnc(N)s1 (centres undefined)	7.3	19.2	-0.8	-7.5	nt	nt	nt	nt
CSCCC(NC(=O)c1ccccc1Br)C(=O)NNC(=O)C1COc2ccccc2O1 (centres undefined)	0.8	2.9	0.0	-3.3	nt	nt	nt	nt
O=c1ccc(-c2nc3ccccc3n2Cc2ccc(Cl)cc2)c[nH]1	-9.6	1.4	-0.1	-8.0	49.3*	1.2	-7.1	0.7%
COc1cccc(N2CCN(C(=O)C(CCSC)NS(=O)(=O)c3ccc4c(c3)oc(=O)n4C)CC2)c1 (centres undefined)	nt	nt	1.5	21.1	3.6	-0.1	nt	nt
CC(Sc1nnc2n1CCCCC2)C(=O)Nc1cccc(S(=O)(=O)N2CCOCC2)c1 (centres undefined)	4.9	-5.6	0.5	-3.4	2.0	-0.1	nt	nt
COc1ccc(C[C@H]2CN3C(=NC[C@@H]3Cc3ccc(O)cc3)N2C[C@H](C)NC(=O)CCC2CCCCC2)cc1	-0.2	-11.9	1.3	15.1	1.6	-0.3	nt	nt
CC1=CC(=C(C#N)c2nc3ccccc3s2)C=C(C)N1CC1CCCO1 (centres undefined)	0.9	-3.8	26.0	-23.6	5.3	38.8*	?	18.4µM*
SMILES	KCNH2 3.1 block	KCNH2 WT inh	TRPML1 agonist	TRPML1 blocker	TRHR enhancer-1	TRHR agonist-1	TRHR enhancer-2	TRHR agonist-2
CCNC(=O)C1(C)CCCN1C(=O)c1cc(OC)c(OC)c(OC)c1 (centres undefined)	nt	nt	0.2	nt	nt	nt	nt	nt
O=C(N/N=C/c1coc2ccccc2c1=O)c1cccc([N+](=O)[O-])c1	2.2	0.6	-0.5	3.3	61.3*	0.3	?	3.1%
COc1ccc([C@H]2C[C@H](n3cc(COC(=O)c4ccccc4)nn3)[C@@H](O)CN2CC2CCCCC2)cc1	18.9	-0.8	-0.8	-7.7	nt	nt	nt	nt
CCn1c(N)nc2c1c(=O)n(C)c(=O)n2C	7.2	-9.5	-0.2	-9.3	44.0*	0.7	2.1	-0.8%
Cc1ccc(NC(=O)CS(=O)CC(=O)N2CCN(C3CCCC3)CC2)cc1 (centres undefined)	-10.4	-6.9	-0.4	-20.2	-15.5	0.1	nt	nt
Cn1nnnc1SCc1c(F)cccc1F	-2.6	2.9	-0.4	-3.1	41.9*	0.5	?	1.9%
O=S(=O)(c1c(F)cccc1F)N1CCN(S(=O)(=O)c2c(F)cccc2F)CC1	nt	nt	nt	nt	2.7	0.0	nt	nt
CC(C)(C)CN1CCN(Cc2cccnc2)CC1CCO (centres undefined)	-4.4	-5.1	0.5	-16.6	0.4	0.4	nt	nt
Clc1cccc(Cl)c1CSc1nnc(-c2ccncc2)s1	-8.9	-1.7	7.1	2.9	2.5	25.5	0.0	?
CCN1CCc2c(sc(NC(=O)c3ccc(S(=O)(=O)N(CCOC)CCOC)cc3)c2C(N)=O)C1	nt	nt	0.3	13.6	-3.7	-0.4	nt	nt
CCCc1nnc(SCC(=O)Nc2nnc(CC)s2)n1CC1CCCO1 (centres undefined)	16.1	4.9	0.2	-21.2	2.0	-1.2	nt	nt
